GIRK2 act = Activates human GIRK2-containing potassium channels; activation (% efficacy), % for hits at 37.5 µM; 34,000 tested, under 10 active; P48051; HEK293 GIRK2/NPY4 cells, thallium flux fluorescence;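 active means primary screen hit, no activity in plain HEK293 cells, and in GIRK2-only cells above 5% efficacy rising with concentration; inactive means the rest, including fluorescent compounds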;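 further: efficacy is normalized control-subtracted fluorescence 15 s after thallium addition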
Target sequence (P48051 whole entry, looked up): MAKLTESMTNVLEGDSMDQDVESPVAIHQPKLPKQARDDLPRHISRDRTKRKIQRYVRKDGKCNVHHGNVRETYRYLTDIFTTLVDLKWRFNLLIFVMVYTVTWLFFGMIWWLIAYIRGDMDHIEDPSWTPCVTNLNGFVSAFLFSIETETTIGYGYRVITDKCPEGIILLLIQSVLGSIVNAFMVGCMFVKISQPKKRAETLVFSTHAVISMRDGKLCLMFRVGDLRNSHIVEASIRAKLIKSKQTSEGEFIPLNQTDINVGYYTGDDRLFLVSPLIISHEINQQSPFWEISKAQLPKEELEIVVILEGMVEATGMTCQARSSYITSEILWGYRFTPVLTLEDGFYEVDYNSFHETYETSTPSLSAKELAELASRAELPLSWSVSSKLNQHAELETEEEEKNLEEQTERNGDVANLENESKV
AMPAR-TARP mod = GluA2-stargazin AMPA receptor complex modulation | 3.5% of 40,000 active | calls only at 30 µM | AID 1259245 | O88602+P19491 | HEK293 GluA2+stargazin, membrane potential dye (FDSS), glutamate EC50; hits were called plate by plate, in both directions;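 active means any of four per-well response measures lying three or more SD from its plate-wide compound average, in either direction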
* = called active by the depositor; i = inactive; / = not tested or not shown; + = active, no number; ! = a repeat was not active. This is one part of a sample in which hits are shown more often than they occur.

SMILES	GIRK2 act	AMPAR-TARP mod
Cc1cc(C)c(S(=O)(=O)N(C)c2c(C)cccc2C)cc1N(C)S(=O)(=O)c1ccccc1	/	i
O=S(=O)(Oc1c(Cl)cc(Cl)c2cccnc12)N1CCCCCC1	/	i
CSc1ccccc1CN1CCC(CNC(=O)c2ccccn2)CC1	i	+
O=C(NC(=S)Nc1ccc(S(=O)(=O)NC2CCCCC2)cc1)c1cccs1	/	+
O=S(=O)(NCC1CCN(Cc2ccco2)CC1)c1ccc2c(c1)OCCO2	i	i
Cc1cc(C)c(S(=O)(=O)n2nc(C)c(C)c2C)c(C)c1	/	+
Cc1onc(-c2ccccc2Cl)c1C(=O)NCC(c1cccn1C)N1CCN(C)CC1 (stereo not given)	i	i
COc1cn(-c2ccc(F)cc2)nc1C(=O)NC1CCCCCC1	i	i
O=C(Nc1sc2c(c1C(=O)O)CCC2)c1cccc(Cl)c1	/	+
COc1ccc(N2CCN(C(CNC(=O)C(=O)NCCc3ccc(S(N)(=O)=O)cc3)c3ccco3)CC2)cc1 (stereo not given)	/	i
O=C(NCc1cccnc1)C1CCN(c2ccc(-c3ccc(Cl)cc3)nn2)CC1	i	i
COc1cc(NC(=O)NCCCn2nc(-c3ccc(C)cc3)ccc2=O)cc(OC)c1	i	i
COc1ccccc1Nc1nc(N2CCOCC2)c2ccccc2n1	/	+
COC(=O)Cc1c(C)c2ccc(OCC(=O)c3ccc(-c4ccccc4)cc3)cc2oc1=O	/	i
Cc1cc(=O)[nH]c(-n2nc(C)c(CCC(=O)NCc3ccco3)c2C)n1	i	i
CCOC(=O)CNC(=O)CSc1ccnc2c1c(=O)n(C)c(=O)n2C	i	i
CCc1ccc(S(=O)(=O)NCCCn2nc(-c3ccc(OC)cc3)ccc2=O)s1	i	+
Cc1cccc(S(=O)(=O)NCCCN2CCN(c3ccccc3)CC2)c1	/	i
CCOC(=O)N1CCN(C(=O)CSc2ccnc3c2c(=O)n(C)c(=O)n3C)CC1	/	+
COc1ccc(OC)c2sc(N(CCN3CCOCC3)C(=O)c3ccco3)nc12	/	i
Cc1ccsc1C(O)CNC(=O)C1c2ccccc2Oc2ccccc21 (stereo not given)	i	+
O=C(NCc1ccncc1)C1(c2ccc(F)cc2)CC1	i	/
COC(=O)c1ccc(C(=O)N2CCC(c3nnc(C)s3)CC2)cc1	i	i
Cn1c(=O)c2cc(C(=O)NCC(O)CO)sc2n(C)c1=O (stereo not given)	i	i
CCOc1ccccc1NC(=O)c1c(O)c2ccccc2[nH]c1=O	i	i
SMILES	GIRK2 act	AMPAR-TARP mod
COc1ccc(OC)c(NC(=O)/C(C#N)=C/c2ccc(C(C)C)cc2)c1	i	i
COc1ccc(F)cc1S(=O)(=O)NCCC(O)C(C)(C)C (stereo not given)	i	+
COC(=O)C1=C(C)N(C)C(=O)NC1c1ccc(OCc2ccccc2)cc1 (stereo not given)	/	i
CC(C)CCN1C(=O)C(C)(C)COc2cc(NC(=O)COc3ccccc3)ccc21	/	i
COC(=O)C12CC3CC(CC(NC(=O)CCn4cnc5ccccc5c4=O)(C3)C1)C2	i	i
O=C(Nc1ccc([N+](=O)[O-])cc1)C(=O)N1CCN(c2ccc(F)cc2)CC1	/	+
COc1ccc(C(CNC(=O)C(=O)NC2CCCC2)N2CCOCC2)cc1 (stereo not given)	i	i
COc1ccccc1NC(=O)/C=C/c1ccc(OC)c(OC)c1	/	i
C=Cc1ccc(CN2C(=O)N(c3ccc(CC)cc3)C3CS(=O)(=O)CC32)cc1 (stereo not given)	/	+
COc1cc(/C=N/Nc2ncnc3nc[nH]c23)cc(OC)c1OC	/	i
COc1ccc(S(=O)(=O)N2CCN(c3ccc(-c4ccncc4)nn3)CC2)c(OC)c1	i	+
CCOc1cc(C(=O)NCC2CCN(C(=O)Nc3ccccc3OC)CC2)cc(OCC)c1OCC	i	i
COc1ccc(-c2nnc(NC(=O)c3cc(C)nn3C)o2)cc1OC	i	+
COc1ccc(-n2nnc3c(N4CCN(C(=O)c5cccc6ccccc56)CC4)ncnc32)cc1	/	+
COc1ccc(NC(=O)CSc2nccn(-c3ccc(OC)cc3)c2=O)cc1	/	i
COC(=O)Cn1c(SCCOc2cccc(OC)c2)nc2ccccc21	/	i
COc1ccc(-c2cc(OCC(=O)Nc3ccc(OC)cc3OC)c3ccccc3n2)cc1	i	i
COc1ccc(C(=O)Nc2nnc(-c3cc4cccc(OC)c4o3)o2)cc1OC	/	+
CS(=O)(=O)N1CCN(C(=O)C2CC(=O)c3ccccc32)CC1 (stereo not given)	i	i
COc1ccc(C)c2sc(N(CCN3CCOCC3)C(=O)c3ccc([N+](=O)[O-])s3)nc12	/	+
Cc1cc(C)c2c(n1)nn1c(NCc3ccccn3)cc(C)nc21	i	i
CS(=O)(=O)N1CCN=C1SCc1c(F)cccc1Cl	/	i
C#CCn1c(=NC(=O)c2cc(C)no2)sc2cc(Cl)ccc21	i	i
Cc1ccc(OCCCC(=O)Nc2nccs2)c(C)c1	i	i
Cn1c(=O)c2c(nc3n2CC(c2ccc(F)cc2)=NN3CC(=O)O)n(C)c1=O	/	i
SMILES	GIRK2 act	AMPAR-TARP mod
CCC(C)c1ccc(NC(=O)c2ccncc2)cc1 (stereo not given)	/	i
CC(C)(C)c1ccc(S(=O)(=O)Nc2ccc3c(c2)N(C(=O)C2CC2)CC3)cc1	i	+
CCOC(=O)c1c(SCc2ccccc2)nc(=O)[nH]c1C	i	+
Cn1c(=O)[nH]c(=O)c2c1nc(N1CCC(C(N)=O)CC1)n2CCCc1ccccc1	/	i
O=S(=O)(NCCC(O)c1cccs1)c1ccc(OC(F)(F)F)cc1 (stereo not given)	i	+
COc1cc(OC)cc(C(=O)Nc2nnc(-c3cc(C)n(C)n3)o2)c1	i	+
COC(=O)C1=C(CS(=O)(=O)c2cc(Cl)ccc2OC)NC(=O)NC1c1ccccc1 (stereo not given)	i	+
COC(=O)c1c(NC(=O)c2ccco2)sc2c1CC(C)(C)NC2(C)C	i	+
CCN(CC)S(=O)(=O)CCNC(=O)c1ccccc1	/	+
COc1ccc(C(=O)Nc2nnc(-c3ccccc3OC)o2)cc1OC	/	+
C=C(C)Cn1c(N/N=C/c2cccc(OC)c2O)nc2c1c(=O)n(C)c(=O)n2C	/	i
COc1ccc(/C=C\C(=O)Nc2cc(C3CC3)nn2-c2nc(C(C)C)cc(=O)[nH]2)cc1OC	i	+
COc1ccc(CC(=O)Nc2nc(-c3ccc(OC)cc3OC)cs2)cc1	/	i
O=C(NCC(c1cccc2ccccc12)N1CCOCC1)c1cccc(Br)c1 (stereo not given)	i	i
COc1ccc(S(=O)(=O)Nc2nc(CCC(=O)Nc3nnc(C)s3)cs2)cc1	i	+
O=C(c1ccc(Cn2c(=O)[nH]c3ccccc3c2=O)cc1)N1CCN(c2ncccn2)CC1	i	i
COc1ccc(CC(=O)N2CCC3(CC2)NC(=O)N(Cc2ccc(Cl)cc2)C3=O)cc1	i	i
Cc1ccc(-c2nnc(CN3C(=O)c4ccccc4C3=O)o2)cc1	i	/
COC(=O)Nc1ccc(S(=O)(=O)N2CCCC(C(=O)Nc3cccc(C(F)(F)F)c3)C2)cc1 (stereo not given)	/	i

High-throughput results: PubChem, several laboratories
